# Measurements published in paper PMC7862700, “An all-to-all approach to the identification of sequence-specific readers for epigenetic DNA modifications on cytosine”.
# How the values were obtained:
# Experiment in all cases: DAPPL (digital affinity profiling via proximity ligation, sequencing); 10 mM Tris-HCl pH 7.5, 50 mM NaCl, 1 mM DTT, 4% glycerol, room temperature, 30 min; GST-TFs on glutathione beads, 16-mer random dsDNA library, 0.1% formaldehyde crosslink after washing; high values mean tight binding
# FEV = molecular target: T1, FEV (Homo sapiens, UniProt Q99581 1-238); conditions: protein: recombinant; tags: N-terminal GST; dsDNA, one strand shown
# T1 sequence: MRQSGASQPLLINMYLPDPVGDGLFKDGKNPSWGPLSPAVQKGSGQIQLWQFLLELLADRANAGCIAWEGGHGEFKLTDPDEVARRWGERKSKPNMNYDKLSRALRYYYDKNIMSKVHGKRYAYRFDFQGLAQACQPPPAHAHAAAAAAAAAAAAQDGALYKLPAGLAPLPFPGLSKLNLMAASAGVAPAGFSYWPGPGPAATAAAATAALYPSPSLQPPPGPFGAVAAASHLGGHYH
# How it was run: (§1)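 Binding signal is given per hexamer as its read frequency for a factor divided by its frequency in the tag-only sample. GST-fused human transcription factors were expressed in yeast, captured on glutathione beads, barcoded with DNA and pooled with that sample, then incubated with 200 nmole of a 16-mer random double-stranded DNA library in Tris/NaCl/DTT/glycerol buffer for 30 min at room temperature. The pools were then washed, crosslinked, proximity-ligated, amplified by PCR and sequenced on an Illumina NextSeq500.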
# ETV5 = ETV5 (Homo sapiens, UniProt P41161 1-510); conditions: protein: recombinant; tags: N-terminal GST; dsDNA, one strand shown
# How it was run: as §1
# HSF1 = HSF1 (Homo sapiens, UniProt Q00613 1-529); conditions: protein: recombinant; tags: N-terminal GST; chain copies: 3; dsDNA, one strand shown
# How it was run: as §1
# SPIC = molecular target: T2, SPIC (Homo sapiens, UniProt Q8N5J4 1-248); conditions: protein: recombinant; tags: N-terminal GST; dsDNA, one strand shown
# T2 sequence: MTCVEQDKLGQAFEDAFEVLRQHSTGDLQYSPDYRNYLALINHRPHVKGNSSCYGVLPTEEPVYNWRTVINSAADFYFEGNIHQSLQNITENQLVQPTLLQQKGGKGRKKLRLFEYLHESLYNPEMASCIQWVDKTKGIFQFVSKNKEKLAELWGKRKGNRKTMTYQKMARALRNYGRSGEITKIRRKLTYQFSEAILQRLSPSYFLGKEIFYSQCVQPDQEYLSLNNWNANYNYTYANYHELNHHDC
# How it was run: as §1
# ELF4 = ELF4 (Homo sapiens, UniProt Q99607 1-663); conditions: protein: recombinant; tags: N-terminal GST; dsDNA, one strand shown
# How it was run: as §1
# ELK4 = molecular target: T3, ELK4 (Homo sapiens, UniProt P28324-2 1-405); conditions: protein: recombinant; tags: N-terminal GST; dsDNA, one strand shown
# T3 sequence: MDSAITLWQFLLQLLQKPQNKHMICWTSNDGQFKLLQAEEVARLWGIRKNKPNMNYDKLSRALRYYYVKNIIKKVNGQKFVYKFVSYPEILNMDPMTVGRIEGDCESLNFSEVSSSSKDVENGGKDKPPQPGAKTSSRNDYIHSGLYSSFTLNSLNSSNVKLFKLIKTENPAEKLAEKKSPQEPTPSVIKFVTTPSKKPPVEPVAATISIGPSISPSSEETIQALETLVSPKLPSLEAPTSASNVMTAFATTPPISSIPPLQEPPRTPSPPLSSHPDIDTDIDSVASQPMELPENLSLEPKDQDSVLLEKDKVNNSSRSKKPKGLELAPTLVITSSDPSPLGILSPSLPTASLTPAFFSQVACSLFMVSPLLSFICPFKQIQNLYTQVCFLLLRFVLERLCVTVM
# How it was run: as §1
# ETV2 = molecular target: T4, ETV2 (Homo sapiens, UniProt O00321 1-342); conditions: protein: recombinant; tags: N-terminal GST; dsDNA, one strand shown
# T4 sequence: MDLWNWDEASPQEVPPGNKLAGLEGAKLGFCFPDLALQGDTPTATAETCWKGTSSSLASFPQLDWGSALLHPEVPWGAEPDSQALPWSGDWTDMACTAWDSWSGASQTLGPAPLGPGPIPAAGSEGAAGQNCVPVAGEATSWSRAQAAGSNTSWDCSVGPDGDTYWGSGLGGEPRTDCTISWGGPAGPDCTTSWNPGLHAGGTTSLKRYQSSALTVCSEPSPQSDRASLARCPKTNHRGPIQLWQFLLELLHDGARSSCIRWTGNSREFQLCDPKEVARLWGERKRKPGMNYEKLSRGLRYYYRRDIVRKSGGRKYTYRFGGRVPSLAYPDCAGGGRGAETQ
# How it was run: as §1
# ELF3 = molecular target: T5, ELF3 (Homo sapiens, UniProt P78545 1-371); conditions: protein: recombinant; tags: N-terminal GST; dsDNA, one strand shown
# T5 sequence: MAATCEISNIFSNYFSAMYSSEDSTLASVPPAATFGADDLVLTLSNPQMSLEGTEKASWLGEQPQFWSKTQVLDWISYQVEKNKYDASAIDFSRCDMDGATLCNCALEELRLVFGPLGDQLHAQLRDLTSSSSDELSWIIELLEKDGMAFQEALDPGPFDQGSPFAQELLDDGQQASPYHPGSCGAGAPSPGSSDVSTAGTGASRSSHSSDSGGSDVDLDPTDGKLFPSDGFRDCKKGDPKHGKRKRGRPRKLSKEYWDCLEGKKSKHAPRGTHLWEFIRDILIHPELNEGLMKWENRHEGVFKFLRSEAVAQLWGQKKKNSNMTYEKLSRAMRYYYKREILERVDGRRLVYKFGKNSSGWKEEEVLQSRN
# How it was run: as §1
# CRX = CRX (Homo sapiens, UniProt O43186 1-299); conditions: protein: recombinant; tags: N-terminal GST; dsDNA, one strand shown
# How it was run: as §1
# ETV1 = ETV1 (Homo sapiens, UniProt P50549 1-477); conditions: protein: recombinant; tags: N-terminal GST; dsDNA, one strand shown
# How it was run: as §1
# ERF = molecular target: T6, ERF (Homo sapiens, UniProt P50548 1-548); conditions: protein: recombinant; tags: N-terminal GST; dsDNA, one strand shown
# T6 sequence: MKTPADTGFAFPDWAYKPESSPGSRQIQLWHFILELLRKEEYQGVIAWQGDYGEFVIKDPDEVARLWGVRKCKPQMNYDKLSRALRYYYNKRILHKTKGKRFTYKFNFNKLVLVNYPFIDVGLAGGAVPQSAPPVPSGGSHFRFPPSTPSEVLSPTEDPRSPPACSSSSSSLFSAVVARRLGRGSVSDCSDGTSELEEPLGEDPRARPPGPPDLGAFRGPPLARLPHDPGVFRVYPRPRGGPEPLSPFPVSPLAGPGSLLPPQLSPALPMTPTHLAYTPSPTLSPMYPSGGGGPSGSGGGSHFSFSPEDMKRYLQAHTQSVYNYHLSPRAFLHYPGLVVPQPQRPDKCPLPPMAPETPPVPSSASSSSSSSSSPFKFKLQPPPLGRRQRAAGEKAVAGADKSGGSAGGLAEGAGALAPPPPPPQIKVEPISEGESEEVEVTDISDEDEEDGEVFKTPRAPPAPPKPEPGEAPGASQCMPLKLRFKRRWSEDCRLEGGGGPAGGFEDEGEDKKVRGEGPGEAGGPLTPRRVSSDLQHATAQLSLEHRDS
# How it was run: as §1
# ETV3L = molecular target: T7, ETV3L (Homo sapiens, UniProt Q6ZN32 1-361); conditions: protein: recombinant; tags: N-terminal GST; dsDNA, one strand shown
# T7 sequence: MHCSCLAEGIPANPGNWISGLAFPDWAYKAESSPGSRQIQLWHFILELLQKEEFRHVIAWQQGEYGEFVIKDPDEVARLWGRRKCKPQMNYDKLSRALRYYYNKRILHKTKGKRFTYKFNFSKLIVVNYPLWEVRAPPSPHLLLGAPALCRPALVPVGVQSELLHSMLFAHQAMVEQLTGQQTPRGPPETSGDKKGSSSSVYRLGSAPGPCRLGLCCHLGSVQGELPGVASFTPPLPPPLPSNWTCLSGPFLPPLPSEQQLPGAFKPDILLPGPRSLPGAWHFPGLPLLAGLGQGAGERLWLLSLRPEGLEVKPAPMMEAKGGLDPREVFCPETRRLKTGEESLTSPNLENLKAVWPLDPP
# How it was run: as §1
# ETS2 = molecular target: T8, ETS2 (Homo sapiens, UniProt P15036 1-469); conditions: protein: recombinant; tags: N-terminal GST; dsDNA, one strand shown
# T8 sequence: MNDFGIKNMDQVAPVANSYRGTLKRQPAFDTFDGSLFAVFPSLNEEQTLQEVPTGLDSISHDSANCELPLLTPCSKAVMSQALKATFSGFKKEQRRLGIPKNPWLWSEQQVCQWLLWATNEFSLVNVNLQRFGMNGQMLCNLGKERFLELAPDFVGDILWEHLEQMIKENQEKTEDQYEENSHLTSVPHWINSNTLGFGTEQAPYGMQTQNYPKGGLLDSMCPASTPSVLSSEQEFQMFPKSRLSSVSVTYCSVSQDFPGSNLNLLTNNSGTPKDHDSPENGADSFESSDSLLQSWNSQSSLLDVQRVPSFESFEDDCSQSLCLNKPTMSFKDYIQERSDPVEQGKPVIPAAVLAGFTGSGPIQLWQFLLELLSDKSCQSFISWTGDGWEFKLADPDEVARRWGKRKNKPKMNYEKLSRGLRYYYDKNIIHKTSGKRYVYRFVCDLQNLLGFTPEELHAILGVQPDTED
# How it was run: as §1
# SPDEF = molecular target: T9, SPDEF (Homo sapiens, UniProt O95238 1-335); conditions: protein: recombinant; tags: N-terminal GST; dsDNA, one strand shown
# T9 sequence: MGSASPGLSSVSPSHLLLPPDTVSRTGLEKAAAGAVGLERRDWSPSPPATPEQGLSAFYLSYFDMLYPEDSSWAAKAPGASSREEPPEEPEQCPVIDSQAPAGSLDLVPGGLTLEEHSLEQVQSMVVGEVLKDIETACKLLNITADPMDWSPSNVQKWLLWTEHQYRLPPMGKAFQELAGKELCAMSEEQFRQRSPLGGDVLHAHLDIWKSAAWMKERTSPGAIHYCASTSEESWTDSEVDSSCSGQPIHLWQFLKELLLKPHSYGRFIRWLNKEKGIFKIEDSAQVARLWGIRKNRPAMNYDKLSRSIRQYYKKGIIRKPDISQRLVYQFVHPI
# How it was run: as §1
# ETV7 = molecular target: T10, ETV7 (Homo sapiens, UniProt Q9Y603 1-341); conditions: protein: recombinant; tags: N-terminal GST; dsDNA, one strand shown
# T10 sequence: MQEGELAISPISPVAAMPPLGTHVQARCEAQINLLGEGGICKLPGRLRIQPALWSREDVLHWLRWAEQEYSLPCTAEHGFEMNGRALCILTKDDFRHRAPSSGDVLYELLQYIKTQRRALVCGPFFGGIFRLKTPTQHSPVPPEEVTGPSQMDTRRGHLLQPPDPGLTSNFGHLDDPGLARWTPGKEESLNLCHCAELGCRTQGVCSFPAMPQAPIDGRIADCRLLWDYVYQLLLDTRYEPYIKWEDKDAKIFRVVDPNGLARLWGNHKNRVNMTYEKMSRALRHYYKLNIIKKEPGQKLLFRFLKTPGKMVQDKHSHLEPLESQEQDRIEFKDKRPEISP
# How it was run: as §1
# ELF5 = molecular target: T11, ELF5 (Homo sapiens, UniProt Q9UKW6-2 1-255); conditions: protein: recombinant; tags: N-terminal GST; dsDNA, one strand shown
# T11 sequence: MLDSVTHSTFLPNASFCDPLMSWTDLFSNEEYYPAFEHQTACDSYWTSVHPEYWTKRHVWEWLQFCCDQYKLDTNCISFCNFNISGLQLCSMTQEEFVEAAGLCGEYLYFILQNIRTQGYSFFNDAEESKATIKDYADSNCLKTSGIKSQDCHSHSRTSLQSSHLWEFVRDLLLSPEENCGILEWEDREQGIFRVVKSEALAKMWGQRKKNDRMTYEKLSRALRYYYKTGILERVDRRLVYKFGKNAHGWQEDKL
# How it was run: as §1
# ETV3 = molecular target: T12, ETV3 (Homo sapiens, UniProt P41162-2 1-143); conditions: protein: recombinant; tags: N-terminal GST; dsDNA, one strand shown
# T12 sequence: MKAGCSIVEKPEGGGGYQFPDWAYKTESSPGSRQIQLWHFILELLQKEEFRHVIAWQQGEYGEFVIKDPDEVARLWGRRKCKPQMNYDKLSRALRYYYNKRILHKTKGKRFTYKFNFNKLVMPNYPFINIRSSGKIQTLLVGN
# How it was run: as §1
# ETV6 = ETV6 (Homo sapiens, UniProt P41212 1-452); conditions: protein: recombinant; tags: N-terminal GST; dsDNA, one strand shown
# How it was run: as §1
# Chain of ELF4 (Q99607 whole entry): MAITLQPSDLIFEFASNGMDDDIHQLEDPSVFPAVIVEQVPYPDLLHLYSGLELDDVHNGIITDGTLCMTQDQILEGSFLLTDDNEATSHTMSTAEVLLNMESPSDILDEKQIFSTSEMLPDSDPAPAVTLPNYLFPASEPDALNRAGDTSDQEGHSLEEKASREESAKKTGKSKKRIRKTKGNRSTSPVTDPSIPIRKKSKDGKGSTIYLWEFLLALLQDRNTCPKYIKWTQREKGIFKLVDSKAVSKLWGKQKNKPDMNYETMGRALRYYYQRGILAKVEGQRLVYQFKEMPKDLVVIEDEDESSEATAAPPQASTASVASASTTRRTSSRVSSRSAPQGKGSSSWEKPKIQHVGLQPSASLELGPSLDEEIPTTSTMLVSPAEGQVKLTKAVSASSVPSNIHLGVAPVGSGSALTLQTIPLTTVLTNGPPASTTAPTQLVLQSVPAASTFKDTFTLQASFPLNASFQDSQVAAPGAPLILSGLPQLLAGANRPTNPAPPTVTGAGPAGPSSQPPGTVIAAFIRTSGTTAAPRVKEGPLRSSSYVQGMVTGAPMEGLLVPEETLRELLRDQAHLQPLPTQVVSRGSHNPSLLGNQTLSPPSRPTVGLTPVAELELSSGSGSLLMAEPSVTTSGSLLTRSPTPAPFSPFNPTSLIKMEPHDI
# Chain of CRX (O43186 whole entry): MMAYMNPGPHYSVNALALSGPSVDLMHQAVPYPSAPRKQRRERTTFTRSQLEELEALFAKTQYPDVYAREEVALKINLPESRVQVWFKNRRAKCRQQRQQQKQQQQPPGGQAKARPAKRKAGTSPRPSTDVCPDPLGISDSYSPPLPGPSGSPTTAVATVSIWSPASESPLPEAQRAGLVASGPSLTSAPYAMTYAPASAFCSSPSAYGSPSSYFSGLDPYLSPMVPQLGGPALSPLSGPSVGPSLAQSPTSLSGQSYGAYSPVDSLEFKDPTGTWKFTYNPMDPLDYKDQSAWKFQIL
# Chain of ETV5 (P41161 whole entry): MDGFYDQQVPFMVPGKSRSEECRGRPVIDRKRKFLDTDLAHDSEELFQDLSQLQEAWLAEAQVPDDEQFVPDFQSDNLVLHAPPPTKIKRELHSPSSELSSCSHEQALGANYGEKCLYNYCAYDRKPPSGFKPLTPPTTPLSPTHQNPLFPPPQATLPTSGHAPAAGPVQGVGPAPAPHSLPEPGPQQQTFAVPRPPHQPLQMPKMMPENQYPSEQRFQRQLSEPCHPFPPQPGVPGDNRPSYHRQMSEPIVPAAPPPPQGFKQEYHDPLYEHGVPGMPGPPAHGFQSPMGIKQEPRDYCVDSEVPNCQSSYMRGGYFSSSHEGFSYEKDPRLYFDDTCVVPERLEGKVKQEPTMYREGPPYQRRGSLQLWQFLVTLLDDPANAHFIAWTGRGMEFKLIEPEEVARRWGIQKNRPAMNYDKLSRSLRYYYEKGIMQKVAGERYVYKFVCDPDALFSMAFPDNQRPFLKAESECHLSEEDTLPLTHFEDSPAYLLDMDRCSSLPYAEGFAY
# Chain of HSF1 (Q00613 whole entry): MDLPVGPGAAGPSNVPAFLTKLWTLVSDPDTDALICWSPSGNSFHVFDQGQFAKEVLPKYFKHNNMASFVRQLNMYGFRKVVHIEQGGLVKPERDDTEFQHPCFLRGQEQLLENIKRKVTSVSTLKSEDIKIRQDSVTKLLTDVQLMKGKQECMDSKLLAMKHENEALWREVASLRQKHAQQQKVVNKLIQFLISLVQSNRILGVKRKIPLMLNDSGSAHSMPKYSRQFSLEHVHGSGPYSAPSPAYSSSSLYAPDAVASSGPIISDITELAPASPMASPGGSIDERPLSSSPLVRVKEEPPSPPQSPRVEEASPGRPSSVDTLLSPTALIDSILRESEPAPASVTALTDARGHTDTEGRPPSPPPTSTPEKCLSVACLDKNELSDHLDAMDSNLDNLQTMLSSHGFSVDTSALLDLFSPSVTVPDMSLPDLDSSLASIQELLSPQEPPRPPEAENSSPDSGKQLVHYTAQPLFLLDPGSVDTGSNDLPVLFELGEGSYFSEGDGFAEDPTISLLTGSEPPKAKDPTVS
# Chain of ETV6 (P41212 whole entry): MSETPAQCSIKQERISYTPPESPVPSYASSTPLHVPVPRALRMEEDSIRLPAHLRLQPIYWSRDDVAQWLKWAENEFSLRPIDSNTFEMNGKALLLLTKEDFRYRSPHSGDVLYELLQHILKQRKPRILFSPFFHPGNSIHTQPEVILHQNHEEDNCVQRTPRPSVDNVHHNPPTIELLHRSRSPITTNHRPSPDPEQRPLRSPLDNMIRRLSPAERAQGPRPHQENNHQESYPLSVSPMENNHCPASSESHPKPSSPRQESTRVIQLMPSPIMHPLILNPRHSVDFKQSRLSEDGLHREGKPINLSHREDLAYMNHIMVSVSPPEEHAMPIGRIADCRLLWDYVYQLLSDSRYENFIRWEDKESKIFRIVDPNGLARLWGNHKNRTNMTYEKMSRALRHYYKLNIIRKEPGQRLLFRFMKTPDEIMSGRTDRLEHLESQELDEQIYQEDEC
# Chain of ETV1 (P50549 whole entry): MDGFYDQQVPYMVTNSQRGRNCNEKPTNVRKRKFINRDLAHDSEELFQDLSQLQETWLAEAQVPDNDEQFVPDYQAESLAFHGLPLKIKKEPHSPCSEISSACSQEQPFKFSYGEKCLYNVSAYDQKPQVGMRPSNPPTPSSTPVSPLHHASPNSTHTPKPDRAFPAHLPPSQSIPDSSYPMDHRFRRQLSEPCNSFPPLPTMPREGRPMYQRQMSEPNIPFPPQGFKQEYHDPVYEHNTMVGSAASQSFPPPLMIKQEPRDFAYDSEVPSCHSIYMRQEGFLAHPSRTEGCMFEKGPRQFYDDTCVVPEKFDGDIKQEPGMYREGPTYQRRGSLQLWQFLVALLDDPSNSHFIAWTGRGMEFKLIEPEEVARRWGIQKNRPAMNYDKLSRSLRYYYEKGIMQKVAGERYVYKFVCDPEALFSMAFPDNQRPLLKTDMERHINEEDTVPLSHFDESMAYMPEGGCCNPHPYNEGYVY
sequence,measurement,setting,value
GTTTTT,binding signal,FEV,"1.23 fold enrichment (6-mer frequency, TF over GST control)"
same,binding signal,ETV5,"1.31 fold enrichment (6-mer frequency, TF over GST control)"
same,binding signal,HSF1,"1.21 fold enrichment (6-mer frequency, TF over GST control)"
same,binding signal,SPIC,"1.41 fold enrichment (6-mer frequency, TF over GST control)"
same,binding signal,ELF4,"1.33 fold enrichment (6-mer frequency, TF over GST control)"
same,binding signal,ELK4,"1.32 fold enrichment (6-mer frequency, TF over GST control)"
same,binding signal,ETV2,"1.38 fold enrichment (6-mer frequency, TF over GST control)"
same,binding signal,ELF3,"1.29 fold enrichment (6-mer frequency, TF over GST control)"
same,binding signal,CRX,"1.13 fold enrichment (6-mer frequency, TF over GST control)"
same,binding signal,ETV1,"1.24 fold enrichment (6-mer frequency, TF over GST control)"
same,binding signal,ERF,"1.07 fold enrichment (6-mer frequency, TF over GST control)"
same,binding signal,ETV3L,"1.3 fold enrichment (6-mer frequency, TF over GST control)"
same,binding signal,ETS2,"1.25 fold enrichment (6-mer frequency, TF over GST control)"
same,binding signal,SPDEF,"1.23 fold enrichment (6-mer frequency, TF over GST control)"
same,binding signal,ETV7,"1.2 fold enrichment (6-mer frequency, TF over GST control)"
same,binding signal,ELF5,"1.36 fold enrichment (6-mer frequency, TF over GST control)"
same,binding signal,ETV3,"1.34 fold enrichment (6-mer frequency, TF over GST control)"
same,binding signal,ETV6,"1.21 fold enrichment (6-mer frequency, TF over GST control)"
